hcDAF-12 act: activators of H. contortus DAF-12 nuclear receptor; HEK293 hcDAF-12 lit1-tk-luc reporter, luminescence; 0% DMSO, 100% Δ7-dafachronic acid; activation, % at 6.8 µM; 370,000 tested, 1.4% active;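 active means activation above the mean of all tested compounds plus 3 SD, cut at about 5.5% in these data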;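 further: 100% = response to 3 µM Δ7-dafachronic acid high control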
DAX1 inh-1: inhibits human nuclear receptor DAX1; P51843; HEK293 Gal4-DAX1 luciferase reporter, luminescence; inhibition, % at 6.75 µM; 340,000 tested, 0.99% active; AID 504766;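 active means inhibition above the mean over all tested compounds plus 3 SD, cut at about 4.2% in these data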;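 further: 0% = DAX1-transfected cells with DMSO and 100% = empty-vector control cells with DMSO; inhibition shows as a rise in luminescence from relieved DAX1 repression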
Target sequence (P51843 207-470 limits assumed): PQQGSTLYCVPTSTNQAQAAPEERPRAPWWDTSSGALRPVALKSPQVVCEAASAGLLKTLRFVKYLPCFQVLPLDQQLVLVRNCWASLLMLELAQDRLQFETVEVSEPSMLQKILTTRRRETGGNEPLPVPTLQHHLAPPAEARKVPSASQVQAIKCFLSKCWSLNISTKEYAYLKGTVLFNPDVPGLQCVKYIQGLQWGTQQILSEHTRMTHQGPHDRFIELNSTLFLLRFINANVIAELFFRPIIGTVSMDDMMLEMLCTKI
ssDAF12 agonist: S. stercoralis DAF-12 activation, primary screen. HEK293 ssDAF-12/GRIP1 lit1-tk-luc reporter, luminescence; % of 3 µM dafachronic acid response. activation, % at 6.8 µM. 370,000 tested, 1% active. AID 652126;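 active means activation above the mean over all tested compounds plus 3 SD, cut at about 0.9% in these data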;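 further: 0% = DMSO-only wells and 100% = 3 µM delta7-dafachronic acid wells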
DAX1 inh-2: blocks DAX1 repression of SF-1 activated StAR promoter; HEK293T StAR-luciferase reporter, SF-1/DAX-1 repression relief; inhibition, % at 6.8 µM; 370,000 tested, 1.1% active; AID 652010;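 active means inhibition above the mean over all tested compounds plus 3 SD, cut at about 3.6% in these data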;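 further: 0% = DAX-1 cells with DMSO and 100% = cells lacking DAX-1 with DMSO; higher inhibition means more luminescence from relief of DAX-1 repression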
hgDAF-12 ag: hgDAF-12 agonism, primary luciferase screen | 370,000 tested, 1.8% active | HEK293 GAL4-hgDAF12 UAS-luciferase reporter, agonist luminescence; normalized to butyrate control | activation, % at 6.8 µM | AID 687014;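 active means activation above a cutoff set at the mean of all screened compounds plus 3 SD, cut at about 10% in these data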;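 further: 0% = DMSO wells and 100% = sodium butyrate wells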
DAX1 conf: confirmation of human DAX1 (NR0B1) inhibitors | 2,400 tested, 87% active | HEK293T StAR-promoter luciferase reporter, SF-1/DAX-1 repression | shares compounds with DAX1 inh-2 | inhibition, % at 6.8 µM;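 active means inhibition above the average of every tested compound plus 3 SD, cut at about 3.8% in these data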;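 further: 0% = DAX-1 cells with DMSO and 100% = no DAX-1 control cells with DMSO; active compounds raise luminescence by relieving repression of the StAR reporter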
SF1 mutant ctr: counter-screen for DAX1 inhibitors: nonselective inhibitors with SF-1 AF2 mutant. shares compounds with DAX1 inh-2. HEK293 StAR-luciferase, luminescence. inhibition, % at 6.8 µM. 2,400 tested, 78% active. AID 652136;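 active means inhibition above the mean of all tested compounds plus 3 SD, cut at about 3% in these data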;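 further: 0% = DAX-1 transfected cells with DMSO and 100% = cells without DAX-1 with DMSO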
Active calls of the source: *; / = not tested or not shown. Compounds with a hit are over-represented: about 4.1% of the library has one in this group of screens.

SMILES | hcDAF-12 act | DAX1 inh-1 | ssDAF12 agonist | DAX1 inh-2 | hgDAF-12 ag | DAX1 conf | SF1 mutant ctr
Cc1oc(=O)c(NC(=O)c2ccccc2)cc1C(N)=O | 1 | / | 0 | 0 | -1 | / | /
CCOC(=O)c1ccc2nc(NC(=O)C(C)C)sc2c1 | 1 | 2 | 0 | 4.6* | 13* | 4 | 2
COc1ccc(NC(=O)CN(C)C(=O)CSc2nc3ccccc3s2)cc1 | 4 | 2 | 1 | 5.0* | 8 | 2 | 2
COc1cccc(CNC(=O)[C@H]2CCCN2C(=O)[C@H]2CCCN2C(=O)c2cccc(F)c2)c1 | -3 | / | -1 | 0 | 0 | / | /
Cc1ccc2nc(-c3ccc(Cl)cc3)c(Cc3ccccn3)n2c1 | 5 | / | -1 | 6.7* | 11* | 14* | 4.5*
COc1ccccc1N1CCN(S(=O)(=O)c2ccccc2)CC1 | 0 | 2 | -1 | 0 | 3 | / | /
COc1cc(OC)c2c(-c3cccc(-c4ccc(NC(C)=O)cc4)c3)cc(=O)oc2c1 | 0 | -1 | -1 | 4.8* | 1 | 6.3* | -7
COc1cccc2sc3ccc(C#CC4(N)CCCCC4)cc3c(=O)c12 | 0 | 2 | 0 | 0 | 2 | / | /
CN1CC(=O)N(CC(=O)N2N=C(c3ccc(Cl)cc3)CC2c2ccco2)C1=O (configuration not stated) | -1 | 0 | -1 | 0 | 0 | / | /
Cc1ccc(/C=N\NC(=O)CN2CCN(S(=O)(=O)c3ccc(Br)cc3)CC2)s1 | -2 | / | -2 | -1 | -2 | / | /
CCc1cccc2c(C(=O)CN3C(=O)N(C)C4(CCCCC4)C3=O)c[nH]c12 | -3 | 0 | -1 | 7.9* | -6 | 11* | -1
CN1CCN(c2ccc(NC(=O)c3ccc4ccccc4c3)cc2)CC1 | 3 | 0 | 0 | 8.2* | 9 | 10* | 0
CCOc1cc(N2CCOCC2)c(OCC)cc1NC(=O)COC(=O)CCOc1ccc(C(C)(C)C)cc1 | 0 | 0 | -1 | -1 | 0 | / | /
Cc1cccc(NS(=O)(=O)c2ccc(C(=O)NCC3(N4CCCCC4)CCCCC3)cc2)c1C | 4 | 1 | 0 | 7.3* | 2 | 9.7* | 6.6*
O=c1oc(Nc2cccc(Cl)c2)nc2ccccc12 | 5 | 2 | 0 | 5.4* | 9 | 10* | 4.8*
C/C(=N/NC(=O)c1ccncc1)c1ccc(NC(=O)c2ccccc2)cc1 | -1 | -1 | -1 | 0 | 1 | / | /
COc1cccc(-c2nc3ccc(C(=O)N4CCCC(O)C4)cc3o2)c1 (configuration not stated) | 2 | 0 | 0 | 5.3* | 9 | 7.4* | 7.4*
COc1ccc(-c2cc(=O)oc3cc(OC(C)C(=O)NCc4ccccn4)ccc23)cc1 (configuration not stated) | 3 | 3 | -1 | -1 | -6 | / | /
Cc1ccc(NC(=O)CSc2nnc(-c3ccccc3F)n2-c2ccccc2)c(C)c1 | -3 | / | -2 | 0 | -4 | / | /
COCCCNC(=O)c1ccc(Cn2c(=O)c3ccccc3n(Cc3ccc(C(C)C)cc3)c2=O)cc1 | -3 | / | -1 | 0 | 0 | / | /
Nc1ccc(-c2nc3ccc(N)cc3[nH]2)cc1 | -1 | -1 | -2 | 1 | -2 | / | /
Cc1cc(C)nc(SCc2csc(-c3ccccc3)n2)n1 | 5 | 3 | 0 | 5.2* | 11* | 12* | 6.3*
COc1ccc(N=C(C)C2=C(O)c3ccccc3C2=O)cc1 | 4 | 1 | 1 | 5.0* | 12* | 19* | 5.9*
Nn1c(SCC(=O)N2CCOCC2)nnc1-c1cc(-c2ccc(F)cc2)n[nH]1 | -1 | / | -1 | 2 | 0 | / | /
Oc1ccc(-c2[nH]ncc2-c2ccc(Cl)cc2)c(O)c1 | 0 | 1 | -2 | 0 | -2 | / | /
N#Cc1c(NC(=O)c2cccnc2)sc2c1CCC2 | 0 | -1 | -1 | 0 | 6 | / | /
CN(Cc1ccccc1F)C(=O)Cn1c(-c2cncs2)nc2ccccc21 | -2 | / | -1 | -1 | 2 | / | /

Source: PubChem
